Experimental data from PubChem BioAssay.
Active and inactive are the calls of the source.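 The calls were made as follows: active = compounds whose cell count with miR-34 switched on is under 0.7 times the count with it off; inactive = the rest.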

Assay: viability loss with induced miR-34 in A549 – imaging, A549 dox-inducible miR-34, nuclei and caspase counts, primary screen (AID 1347080); also: test concentration not given here
Settings: A549 miR-34 inducible, Hoechst nuclei count, 48 h
[1] = stronger effect = lower value, cell number ratio, induced over uninduced
[2] = measured here: relative caspase fold change +Dox/-Dox
[3] = measured here: total cells with miR-34 induction, stronger effect = lower value
[4] = measured here: total cells without miR-34 induction

Structure (SMILES)	fold change [1]	fold change [2]	cell count [3]	cell count [4]
O=C(CCCC[C@@H]1SC[C@@H]2NC(=O)N[C@@H]21)NCCCC[C@H](NC(=O)CCN1C(=O)C=CC1=O)C(=O)O	0.911 (inactive)	0.469	5380	5910
O=C(O)CCC/C=C\CC1C(=O)C[C@@H](O)[C@@H]1/C=C/[C@@H](O)COc1ccccc1 (some centres undefined)	0.868 (inactive)	1.75	5400	6220
CCCCCCCCCCCCCCCCCC(=O)NCCS(=O)(=O)O	1.11 (inactive)	0.61	6120	5530
CCCCC[C@](C)(O)/C=C/[C@@H]1[C@@H](C/C=C\CCCC(=O)OC)[C@@H](O)C[C@H]1O	0.977 (inactive)	1.61	6340	6490
CCCCC[C@@H](O)/C=C/[C@H]1[C@H](O)CC(=O)[C@@H]1C/C=C\CCCC(=O)O	0.971 (inactive)	1.57	6000	6180
O=C(O)CCC/C=C\C[C@@H]1[C@@H](CC[C@@H](O)CCc2cccc(C(F)(F)F)c2)[C@H](O)C[C@@H]1O	0.926 (inactive)	1.34	6330	6830
CC/C=C\C/C=C\C/C=C\C/C=C\CCCCC(=O)OCC	1.03 (inactive)	1.28	5830	5650
CCCCC[C@@](C)(O)/C=C/[C@H]1C(=O)C[C@H](O)[C@@H]1C/C=C\CCCC(=O)O	0.936 (inactive)	1.24	5370	5740
C=C1C[C@@H](O)[C@H](/C=C/[C@@H](O)CCCCC)[C@H]1C/C=C\CCCC(=O)O	0.899 (inactive)	1.24	5620	6250
CCCCC[C@@H](O)/C=C/[C@H]1C[C@H]2C[C@@H]([C@@H]1C/C=C\CCCC(=O)O)C2(C)C	0.917 (inactive)	0.452	5480	5970
CC/C=C\C/C=C\C/C=C\C/C=C\CCCCC(=O)O	0.875 (inactive)	0.773	5720	6540
CCC(O)/C=C/C=O (centres undefined)	0.941 (inactive)	1.21	5860	6230
CCN(CC)C(=O)CCC/C=C\C[C@@H]1[C@@H](/C=C/[C@@H](O)CCc2ccccc2)[C@H](O)C[C@@H]1O	0.995 (inactive)	1.45	5990	6020
c1ccc2c(NCCCCCCCNc3c4c(nc5ccccc35)CCCC4)c3c(nc2c1)CCCC3	1.06 (inactive)	0.663	4480	4230
C[C@H](N)C(=O)CCCCCC(=O)O	1.03 (inactive)	0.642	6090	5890
CCCCCCCCNC(=O)Cc1c(C)n(C(=O)c2ccc(Cl)cc2)c2ccc(OC)cc12	1.03 (inactive)	0.978	5650	5490

Structure (SMILES)	fold change [1]	fold change [2]	cell count [3]	cell count [4]
CCCCC[C@H](O)/C=C/[C@H]1[C@H](O)CC(=O)[C@H]1CCCCCCC(=O)O	1.03 (inactive)	0.989	5570	5390
CCCCC/C=C\C/C=C\C/C=C\CCCCC(=O)OC	1.06 (inactive)	0.952	6900	6530
CCCCC[C@H](O)/C=C/[C@@H]1[C@@H](CCCCC(CC(=O)O)OC)[C@@H](O)C[C@H]1O (some centres undefined)	0.924 (inactive)	1.3	5980	6470
CCCCC[C@H](O)/C=C/[C@H]1[C@H](O)CC(=O)[C@@H]1C/C=C/CCCC(=O)O	0.972 (inactive)	1.22	5510	5670
CCOC(=O)c1c(Cc2cccc(Cl)c2)[nH]c2c1cc(O)c1ccccc12	0.954 (inactive)	1.94	4980	5220
CC(=O)OCC(=O)[C@@]12N=C(C)O[C@@H]1CC1C3CCC4=CC(=O)C=C[C@]4(C)C3[C@@H](O)C[C@@]12C (some centres undefined)	0.915 (inactive)	0.993	6330	6910
CCCCC[C@](C)(O)/C=C/[C@H]1C(=O)C[C@H](O)[C@@H]1C/C=C\CCCC(=O)O	1.01 (inactive)	0.91	5200	5160
CCCCC/C=C\C/C=C\C/C=C\C/C=C\CCCC(=O)NC[C@]1(C)CCC[C@]2(C)c3ccc(C(C)C)cc3CC[C@@H]12	0.99 (inactive)	1.27	5530	5580
N[C@@H](Cc1ccc(O)c([N+](=O)[O-])c1)C(=O)O	0.943 (inactive)	1.05	5730	6080
O=C(O)CCC/C=C\C[C@@H]1[C@@H](/C=C/[C@@H](O)C2Cc3ccccc3C2)[C@@H](F)C[C@@H]1O	0.86 (inactive)	2.11	4580	5320
O=C(c1cccs1)c1ccc(OCCCO)c(Cl)c1Cl	0.896 (inactive)	0.529	5620	6270
CCCCC[C@H](O)CC[C@@H]1[C@@H](C/C=C\CCCC(=O)O)[C@@H](O)C[C@H]1O	0.936 (inactive)	1.41	6190	6610
C[C@@H]1CC[C@H]2[C@@H](C)C(O)O[C@@H]3OC4(C)CC[C@@H]1[C@]32OO4 (some centres undefined)	0.843 (inactive)	0.767	3740	4440
CCCCC[C@@](C)(O)/C=C/[C@H]1[C@H](O)CC(=O)[C@@H]1C/C=C\CCCC(=O)O	1.04 (inactive)	1.07	5770	5570
CC/C=C\C/C=C\C/C=C\C/C=C\CCCCCCC(=O)OCC	0.858 (inactive)	2.1	5560	6480
